Measurements as given in PubChem BioAssay AID1159580 (chemical genetic matrix, 2015).
About 2,000 (36%) of roughly 5,500 compounds were called active. Inconclusive results (about 18%) are left out. No stated cut-off is given here; in the data, active means normalized growth mostly below about 0.91 (no sharp cut-off); inconclusive means no clear call, values can overlap the other calls; inactive means mostly above about 0.92. The list shows a part of the results.

Assay: chemical genetic growth profiling, strain panel (AID 1159580);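 further: tested at 20 µM; growth read once vehicle control cultures reached saturation at 30 °C; 1 = growth at the plate median or of vehicle wells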
Details: growth OD

Measured: normalized growth

COc1cc2c(cc1OC)C1C(=O)c3c(cc4c(c3O)C=CC(C)(C)O4)OC1CO2 (configuration not stated)
active: S. cerevisiae deletion strains, locus YGR229C, strain SMI1, stronger effect = lower value 1.3 [resistant] | S. cerevisiae deletion strains, locus YKR001C, strain vps1, stronger effect = lower value 0.724
inactive: S. cerevisiae deletion strains, locus YBR021W, strain FUR4, stronger effect = lower value 1 | S. cerevisiae deletion strains, locus YBR229C, strain ROT2, stronger effect = lower value 1.02 | S. cerevisiae deletion strains, locus YCL029C, strain bik1, stronger effect = lower value 1.03 | S. cerevisiae deletion strains, locus YDL035C, strain GPR1, stronger effect = lower value 1.03 | S. cerevisiae deletion strains, locus YDL074C, strain BRE1, stronger effect = lower value 1.13 | S. cerevisiae deletion strains, locus YDL101C, strain DUN1, stronger effect = lower value 1.01 | S. cerevisiae deletion strains, locus YDL134C, strain PPH21, stronger effect = lower value 1 | S. cerevisiae deletion strains, locus YDL185W, strain tfp1, stronger effect = lower value 1.02 | S. cerevisiae deletion strains, locus YDL192W, strain arf1, stronger effect = lower value 0.996 | S. cerevisiae deletion strains, locus YDR101C, strain arx1, stronger effect = lower value 0.99 | S. cerevisiae deletion strains, locus YDR162C, strain NBP2, stronger effect = lower value 1.03 | S. cerevisiae deletion strains, locus YDR318W, strain mcm21, stronger effect = lower value 1.02 | S. cerevisiae deletion strains, locus YDR388W, stronger effect = lower value 1.02 | S. cerevisiae deletion strains, locus YDR502C, strain sam2, stronger effect = lower value 1.02 | S. cerevisiae deletion strains, locus YER110C, stronger effect = lower value 1.02 | S. cerevisiae deletion strains, locus YER155C, strain BEM2, stronger effect = lower value 1.04 | S. cerevisiae deletion strains, locus YER167W, strain BCK2, stronger effect = lower value 1.01 | S. cerevisiae deletion strains, locus YGL078C, strain dbp3, stronger effect = lower value 1.01 | S. cerevisiae deletion strains, locus YGL086W, strain mad1, stronger effect = lower value 1.01 | S. cerevisiae deletion strains, locus YGL248W, strain PDE1, stronger effect = lower value 1.03 | S. cerevisiae deletion strains, locus YGR135W, strain pre9, stronger effect = lower value 1.06 | S. cerevisiae deletion strains, locus YGR252W, strain gcn5, stronger effect = lower value 1.08 | S. cerevisiae deletion strains, locus YHR079C, strain IRE1 (second series), stronger effect = lower value 1.02 | S. cerevisiae deletion strains, locus YHR094C, strain hxt1, stronger effect = lower value 1.03 | S. cerevisiae deletion strains, locus YHR129C, strain ARP1, stronger effect = lower value 1.02 | S. cerevisiae deletion strains, locus YHR200W, strain rpn10, stronger effect = lower value 1.02 | S. cerevisiae deletion strains, locus YIL066C, strain RNR3, stronger effect = lower value 1 | S. cerevisiae deletion strains, locus YIL073C, strain SPO22, stronger effect = lower value 1.28 | S. cerevisiae deletion strains, locus YIL125W, strain kgd1, stronger effect = lower value 1 | S. cerevisiae deletion strains, locus YIR030C, strain dcg1, stronger effect = lower value 1.02 | S. cerevisiae deletion strains, locus YJL095W, strain BCK1, stronger effect = lower value 1.05 | S. cerevisiae deletion strains, locus YJL134W, strain LCB3, stronger effect = lower value 1.01 | S. cerevisiae deletion strains, locus YJL168C, strain set2, stronger effect = lower value 1.03 | S. cerevisiae deletion strains, locus YJL187C, strain SWE1 (second series), stronger effect = lower value 1.01 | S. cerevisiae deletion strains, locus YKL009W, strain mrt4, stronger effect = lower value 1.04 | S. cerevisiae deletion strains, locus YKL068W, stronger effect = lower value 1.01 | S. cerevisiae deletion strains, locus YKL085W, strain MDH1 (second series), stronger effect = lower value 1.01 | S. cerevisiae deletion strains, locus YKL085W, strain MDH1, stronger effect = lower value 1.01 | S. cerevisiae deletion strains, locus YKL190W, strain CNB1, stronger effect = lower value 1 | S. cerevisiae deletion strains, locus YLR039C, strain RIC1, stronger effect = lower value 0.992 | S. cerevisiae deletion strains, locus YLR058C, strain SHM2, stronger effect = lower value 1.01 | S. cerevisiae deletion strains, locus YLR102C, strain apc9, stronger effect = lower value 1.02 | S. cerevisiae deletion strains, locus YLR262C, strain YPT6, stronger effect = lower value 0.991 | S. cerevisiae deletion strains, locus YLR268W, strain sec22, stronger effect = lower value 1.02 | S. cerevisiae deletion strains, locus YLR342W, strain FKS1 (second series), stronger effect = lower value 0.961 | S. cerevisiae deletion strains, locus YLR371W, strain rom2, stronger effect = lower value 1.03 | S. cerevisiae deletion strains, locus YLR418C, strain cdc73, stronger effect = lower value 1.13 | S. cerevisiae deletion strains, locus YML016C, strain PPZ1, stronger effect = lower value 0.996 | S. cerevisiae deletion strains, locus YML032C, strain rad52, stronger effect = lower value 0.998 | S. cerevisiae deletion strains, locus YML124C, strain tub3, stronger effect = lower value 1.02 | S. cerevisiae deletion strains, locus YMR078C, strain ctf18, stronger effect = lower value 1.02 | S. cerevisiae deletion strains, locus YMR223W, strain ubp8, stronger effect = lower value 1.01 | S. cerevisiae deletion strains, locus YMR307W, strain GAS1, stronger effect = lower value 1.18 | S. cerevisiae deletion strains, locus YNL067W, strain RPL9B, stronger effect = lower value 1.01 | S. cerevisiae deletion strains, locus YNL153C, strain GIM3, stronger effect = lower value 1.04 | S. cerevisiae deletion strains, locus YNL233W, strain BNI4, stronger effect = lower value 1.06 | S. cerevisiae deletion strains, locus YNL250W, strain rad50, stronger effect = lower value 1.05 | S. cerevisiae deletion strains, locus YNL271C, strain bni1, stronger effect = lower value 1.01 | S. cerevisiae deletion strains, locus YNL298W, strain CLA4, stronger effect = lower value 1 | S. cerevisiae deletion strains, locus YNL307C, strain MCK1, stronger effect = lower value 1.03 | S. cerevisiae deletion strains, locus YNR052C, strain pop2, stronger effect = lower value 1.04 | S. cerevisiae deletion strains, locus YOL012C, strain htz1 0.98 | S. cerevisiae deletion strains, locus YOL147C, strain pex11, stronger effect = lower value 1.01 | S. cerevisiae deletion strains, locus YOR061W, strain CKA2, stronger effect = lower value 1 | S. cerevisiae deletion strains, locus YOR069W, strain VPS5, stronger effect = lower value 1.01 | S. cerevisiae deletion strains, locus YOR136W, strain idh2, stronger effect = lower value 1.06 | S. cerevisiae deletion strains, locus YOR144C, strain elg1, stronger effect = lower value 1.01 | S. cerevisiae deletion strains, locus YOR184W, strain ser1, stronger effect = lower value 0.99 | S. cerevisiae deletion strains, locus YOR316C, strain cot1, stronger effect = lower value 1.02 | S. cerevisiae deletion strains, locus YPR119W, strain clb2, stronger effect = lower value 1.02 | S. cerevisiae deletion strains, locus YPR141C, strain kar3, stronger effect = lower value 1 | S. cerevisiae deletion strains, locus YPR163C, strain tif3, stronger effect = lower value 1.03 | S. cerevisiae deletion strains, locus YPR167C, strain met16, stronger effect = lower value 1.01 | S. cerevisiae deletion strains, strain wtn01, stronger effect = lower value 0.989 | S. cerevisiae strains, strain wild type, stronger effect = lower value 1.02
